This is an account of results in PubChem BioAssay (NCATS).

Results filed as inconclusive are left out. A call without a number means that no potency is given here. Values without a mark were called inactive. Active and inactive are the calls of the source. Calls come from the whole dose curve; as a rule, active = well fitted inhibition curve with a large enough effect; inconclusive = small, poorly fitted or top-dose-only effect; inactive = flat fitted curve, though single readings scatter.

A short description of the assay: P-glycoprotein substrates identified in KB-8-5-11 adenocarcinoma cell line, qHTS therapeutic library screen (AID 1346987). Note: nearly all actives have a fitted effect of over 65% in size. Particulars: KB-8-5-11 (P-gp overexpressing) viability, CellTiter-Glo, 72 h; series mostly up to 44.5 µM. The method in brief: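 In this qHTS, P-gp-rich KB-8-5-11 cells received library compounds across a concentration range. Viability was quantified by luminescence after 72 h at 37 degree C.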
Turning to `O=c1ccn([C@@H]2O[C@H](CO)[C@@H](O)[C@H]2O)c(=O)[nH]1`, the Potency entry was “inactive”.

In the case of `C/C=C(\C)C(=O)OC[C@H]1O[C@H](O[C@H]2O[C@H](CO)[C@@H](OC(=O)/C(C)=C/C)[C@H](O)[C@H]2O[C@@H]2O[C@H](CO)[C@@H](O)[C@H](O)[C@H]2O)[C@H](O[C@@H]2O[C@H](CO)[C@@H](O)[C@H](O)[C@H]2O)[C@@H](O)[C@@H]1O`, the outcome is “inactive [at 9.29 µM]”.

Consider `C#Cc1cnc2[nH]c(=O)n(C(CC)CC)c2n1`, for which the Potency result was “inactive”.

For the compound `C[C@@H]1O[C@@H](O[C@@H]2[C@@H](O)[C@H](O[C@@H]3[C@@H](O)[C@@H](O)[C@H](O[C@H]4[C@H](OC(=O)[C@]56CCC(C)(C)C[C@H]5C5=CCC7[C@@]8(C)C[C@H](O)[C@H](O[C@@H]9O[C@H](C(=O)O)[C@@H](O)[C@H](O)[C@H]9O)[C@@](C)(CO)C8[C@H](O)C[C@@]7(C)[C@]5(C)CC6)OC[C@H](O)[C@@H]4O)O[C@H]3C)OC[C@H]2O)[C@H](O)[C@H](O)[C@H]1O` (stereo partly specified), the outcome is “inactive [at 9.29 µM]”.

In the case of `CCS(=O)(=O)N1CCC([C@@H](C)n2c(C)c(C(=O)NCc3c(OC)cc(C)[nH]c3=O)c3ccccc32)CC1`, the Potency entry is “inactive”.

`O=C(O)C[C@@H](NC(=O)c1cc(-c2ccc(-c3ccncc3)cc2)cs1)c1ccccc1`: the Potency result was “inactive”.

On to `Cc1nn(C)c2c1C(c1ccc(C(F)(F)F)cc1)C(C#N)=C(N)O2` (stereo unspecified), for which the Potency result is “inactive”.

With `CNC(=O)Nc1ccc(OC)c(NC(=O)NC(=O)c2cc(F)c(F)cc2Cl)c1`, the Potency entry is “inactive”.

Regarding `C[C@@H]1O[C@@H](O[C@H]2[C@H](O[C@H]3CO[C@@H](O[C@H]4CC[C@@]5(C)C(CC[C@]6(C)C5CC[C@]57OC[C@@]8(CC[C@](C)(CO)CC85)[C@H](O)C[C@]76C)C4(C)C)[C@H](O[C@@H]4O[C@H](CO)[C@@H](O)[C@H](O)[C@H]4O)[C@H]3O)O[C@H](CO)[C@@H](O)[C@@H]2O)[C@H](O)[C@H](O)[C@H]1O` (stereo partly specified), the activity change, negative = cytotoxicity was 8.31% [at 9.29 µM].

For `C[C@@H](OC(=O)/C=C/c1ccc(O)cc1)C1=C[C@]2(C=C[C@@H]3C(C(=O)O)=CO[C@@H](O[C@@H]4O[C@H](CO[C@@H]5O[C@H](CO)[C@@H](O)[C@H](O)[C@H]5O)[C@@H](O)[C@H](O)[C@H]4O)[C@@H]32)OC1=O`, the Potency entry was “inactive”.

As for `O=C(O)C[C@H]1CCC(=O)[C@@H]1C/C=C\CCOC1OC(CO)C(O)C(O)C1O` (stereo partly specified), the Potency result is “inactive”.

Consider `COc1ccc(C(OC2OC(CO)C(O)C(O)C2O)C(C)O)cc1` (stereo unspecified), for which the Potency entry was “inactive”.

Regarding `CCOC(=O)N1CCC(NCCNC(=O)c2ccccc2C)CC1`, the Potency entry was “inactive”.

`C=C1C[C@]23C[C@H]1CC[C@H]2[C@]1(C)CCC[C@@]2(CO)C(=O)O[C@H]([C@H]21)[C@@H]3O`: the Potency result was “inactive”.

Consider `COc1cc(C2Oc3c(OC)cc(CCCO[C@@H]4O[C@H](CO)[C@@H](O)[C@H](O)[C@H]4O)cc3C2CO)ccc1O` (stereo partly specified), for which the Potency entry is “inactive”.

As to `C=CC1(C)CC2=CCC3C(C)(C(=O)O)CCCC3(C)C2CC1OC(C)=O` (stereo unspecified), the Potency entry was “inactive”.

Regarding `C=C1CC[C@@H]2[C@](C)(CO[C@@H]3O[C@H](CO)[C@@H](O)[C@H](O)[C@H]3O)CCC[C@@]2(C)[C@@H]1CCC1=CCOC1=O`, the Potency entry was “inactive”.

Regarding `O=C1CC(c2ccc([N+](=O)[O-])cc2)=NN1c1ccccc1`, the Potency entry is “inactive”.

On to `NCc1ccc(OCCCc2sc(-c3ccc4c(c3)/C(=N/Nc3nc5ccccc5s3)CCC4)nc2C(=O)O)cc1`, for which the Potency entry is “inactive”.

As for `C[C@@H]1CC[C@]2(C(=O)O[C@@H]3O[C@H](CO)[C@@H](O)[C@H](O)[C@H]3O)CC[C@]3(C)C(=CCC4[C@@]5(C)C[C@@H](O)[C@H](O)C(C)(C)C5CC[C@]43C)C2[C@]1(C)O` (stereo partly specified), the Potency entry was “inactive”.

For `C=C1CCC(OC(C)=O)C2(C)CC3(O)OC(=O)C(C)=C3CC12` (stereo unspecified), the Potency entry is “inactive”.

Regarding `CC1NC(=O)C(Cc2c[nH]c3ccccc23)NC1=O` (stereo unspecified), the Potency result is “inactive”.

`Cc1cc(C)c(S(=O)(=O)N(Cc2ccc(-c3cccc(S(C)(=O)=O)c3)cc2)Cc2ccc(C(F)(F)F)o2)c(C)c1`: the Potency result was “inactive”.

On to `O=S(=O)(NC1CCNCC1)c1cc(S(=O)(=O)c2ccccc2)ccc1C(F)(F)F`, for which the Potency entry is “inactive”.

For `CC(C)C(=O)O[C@@H]1[C@@H](O)[C@@H](O[C@H]2O[C@H](CO)[C@@H](O)[C@H](O)[C@H]2O)O[C@H](CO)[C@H]1O`, the Potency entry is “inactive”.

For the compound `CC1(C)CC[C@]2(C(=O)O[C@@H]3O[C@H](CO)[C@@H](O)[C@H](O)[C@H]3O)CC[C@]3(C)C(=CCC4[C@@]5(C)C[C@@H](O)[C@H](O)C(CO)(CO)C5CC[C@]43C)C2[C@@H]1O` (stereo partly specified), the Potency entry was “inactive”.
